One assay has as its system MCC-13. As to the kind of experiment: qHTS assay to identify novel small-molecules to repurpose for Merkel cell carcinoma treatment (AID 1296009). Note: nearly all actives have a fitted effect of over 60% in size. Particulars: MCC and control cell lines, CellTiter-Glo viability, 72 h; series mostly up to 46 µM. The essentials: (§1)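 Cells were treated for 72 hr at 37 degree celsius with compounds in 8- or 11-point dose response. Viability was read by CellTiter-Glo luminescence, normalized to no-cell (cytotoxicity) and DMSO controls.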
On the technique in general: Quantitative high-throughput screening tests each substance at several concentrations.

The subject of the next assay is MCC-26. The description is as above. Particulars: MCC and control cell lines, CellTiter-Glo viability, 72 h; series mostly up to 46 µM. The essentials: as §1
The test system of a further assay is MKL-1. The description is as above. Particulars: MCC and control cell lines, CellTiter-Glo viability, 72 h; series mostly up to 46 µM. Summed up:
as §1
On the technique in general: Cellular ATP, detected with luciferase, serves as a proxy for viable cell number.

In the next assay the test system is MKL-2. The description is as above. Particulars: MCC and control cell lines, CellTiter-Glo viability, 72 h; series mostly up to 46 µM. The essentials:
as §1

The next assay concerns UISO. The description is as above. Particulars: MCC and control cell lines, CellTiter-Glo viability, 72 h; series mostly up to 46 µM. Summed up: as §1
In a further assay the test system is WaGa. The assay is described as above. Particulars: MCC and control cell lines, CellTiter-Glo viability, 72 h; series mostly up to 46 µM. Summed up: as §1
A further assay relates to C33A. The assay can be described thus: Primary qHTS to identify gynecologic anti-cancer compounds using libraries of approved drugs and bioactive compounds (AID 1345084). Note: nearly all actives have a fitted effect of over 55% in size. Note: potency is the fitted concentration of half-maximal effect. Particulars: Gynecologic cancer cell panel viability, ATPlite luminescence, 48 h; series mostly up to 57.5 µM. Summed up: (§2)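 Measured: luminescence after ATPlite addition (15 min, RT). Exposure: 48 h, 37 C, 5% CO2.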

Another assay deals with CASKI. The description is as above. Particulars: Gynecologic cancer cell panel viability, ATPlite luminescence, 48 h; series mostly up to 57.5 µM. The essentials: as §2
The test system of the next assay is Es-2. Described as above. Particulars: Gynecologic cancer cell panel viability, ATPlite luminescence, 48 h; series mostly up to 57.5 µM. Summed up:
as §2

The test system of the next assay is HeLa. The assay is described as above. Particulars: Gynecologic cancer cell panel viability, ATPlite luminescence, 48 h; series mostly up to 57.5 µM. The essentials: as §2
The test system of the next assay is Hek293T. The assay is described as above. Particulars: Gynecologic cancer cell panel viability, ATPlite luminescence, 48 h, control line for the selectivity index; series mostly up to 57.5 µM. The essentials: as §2
For a further assay, the system named is JEG-3. The description is as above. Particulars: Gynecologic cancer cell panel viability, ATPlite luminescence, 48 h; series mostly up to 57.5 µM. Summed up: as §2
A further assay relates to OV90. Described as above. Particulars: Gynecologic cancer cell panel viability, ATPlite luminescence, 48 h; series mostly up to 57.5 µM. Summed up:
as §2

A further assay deals with PA-1. The assay is described as above. Particulars: Gynecologic cancer cell panel viability, ATPlite luminescence, 48 h; series mostly up to 57.5 µM. The essentials:
as §2

A further assay has as its system SKOV3. The description is as above. Particulars: Gynecologic cancer cell panel viability, ATPlite luminescence, 48 h; series mostly up to 57.5 µM. Summed up: as §2
For the next assay, the system named is Tov-21-G. Described as above. Particulars: Gynecologic cancer cell panel viability, ATPlite luminescence, 48 h; series mostly up to 57.5 µM. Summed up: as §2
The test system of another assay is CAOV3. The description is as above. Particulars: Gynecologic cancer cell panel viability, ATPlite luminescence, 48 h; series mostly up to 57.5 µM. The essentials: as §2

Each structure is given as a SMILES string. Records with an inconclusive call do not appear. Active and inactive are the calls of the source. Calls come from the whole dose curve; as a rule, active = well fitted curve in the direction sought with a large enough effect; inconclusive = small, poorly fitted or top-dose-only effect, or another doubt; inactive = no such curve, though single readings can be large; an effect the other way counts as inactive or inconclusive.

`Nc1nc(-c2ccccc2)c(Br)c(=O)[nH]1`: the Potency entry with MCC-13, with MCC-26, in the assay with MKL-1, in the assay on MKL-2, in the assay with UISO and with WaGa was “inactive” throughout. Also, the Potency result in the assay with C33A, in the assay with CASKI, in the assay with Es-2, with HeLa, in the assay on Hek293T and in the assay with JEG-3 was “inactive” throughout. For the same compound, the Potency entry in the assay with OV90, with PA-1, with SKOV3 and with Tov-21-G was “inactive” throughout.
With `CN(C)C(=O)Nc1ccc(Cl)c(Cl)c1`, the Potency entry with MCC-13, in the assay with MCC-26, with MKL-1, with MKL-2, in the assay on UISO and in the assay with WaGa was “inactive” in each case. Also, the Potency entry with C33A, in the assay with CASKI, in the assay on Es-2, in the assay with HeLa, in the assay on Hek293T and with JEG-3 was “inactive” throughout. For the same compound, the Potency result with OV90, in the assay with PA-1, in the assay with SKOV3 and in the assay with Tov-21-G was “inactive” in each case.
For the compound `C#C[C@]1(O)CC[C@H]2[C@@H]3CCC4=Cc5oncc5C[C@]4(C)[C@H]3CC[C@@]21C`, the Potency entry in the assay with MCC-13, in the assay on MCC-26, with MKL-1, with MKL-2, with UISO and with WaGa was “inactive” in each case. The Potency entry with C33A, with CAOV3, in the assay with CASKI, in the assay with Es-2, in the assay with JEG-3 and with OV90 was “inactive” in each case. In addition, in the assay with Tov-21-G, the Potency entry was “inactive”. The results for the Potency in the assay with HeLa and with PA-1 were 0.794 µM (active) and 10 µM (active), respectively.
As for `CC(C)Cn1cnc2c1c(=O)n(C)c(=O)n2C`, the Potency entry with MCC-13, with MCC-26, with MKL-1, in the assay with MKL-2, in the assay on UISO and with WaGa was “inactive” throughout. Besides, the Potency result in the assay with C33A, in the assay on CAOV3, in the assay with CASKI, in the assay with Es-2, with Hek293T and with JEG-3 was “inactive” each time. For the same compound, the Potency entry in the assay on OV90, in the assay on PA-1, in the assay on SKOV3 and in the assay on Tov-21-G was “inactive” each time.
Take `CN(C)CCN1C(=O)c2ccccc2N(C)c2ccccc21`: the Potency entry in the assay with MCC-13, in the assay with MCC-26, in the assay on MKL-1, in the assay on MKL-2, in the assay with UISO and with WaGa was “inactive” in each case. The Potency result in the assay on C33A, in the assay with CASKI, in the assay on Es-2, in the assay with HeLa, in the assay on Hek293T and in the assay on JEG-3 was “inactive” in each case. Also, the Potency entry with OV90, in the assay on PA-1, with SKOV3 and in the assay with Tov-21-G was “inactive” each time.
Consider `c1ccc(-c2nc[nH]c2-c2ccccc2)cc1`, for which the Potency entry with MCC-13, in the assay on MCC-26, in the assay with MKL-1, in the assay with MKL-2, in the assay on UISO and in the assay with WaGa was “inactive” each time. In addition, the Potency result in the assay on CAOV3, in the assay on CASKI, with Es-2, in the assay on HeLa, with Hek293T and with JEG-3 was “inactive” in each case. The Potency entry in the assay on OV90, in the assay on PA-1, with SKOV3 and in the assay with Tov-21-G was “inactive” throughout.
As to `COP(=O)(OC)OC(c1ccc(Cl)cc1)P(=O)(OC)OC` (configuration not stated), the Potency entry in the assay on MCC-13, with MCC-26, in the assay on MKL-1, with MKL-2, in the assay with UISO and in the assay with WaGa was “inactive” in each case. Also, the Potency entry in the assay with C33A, in the assay on CASKI, in the assay with Es-2, in the assay with HeLa, in the assay on Hek293T and with JEG-3 was “inactive” throughout. In addition, the Potency entry with OV90, in the assay on PA-1, with SKOV3 and in the assay with Tov-21-G was “inactive” throughout.
In the case of `O=C(O)C(Cc1cc(I)c(O)c(I)c1)c1ccccc1` (configuration not stated), the Potency result with MCC-13, in the assay on MCC-26, in the assay with MKL-1, in the assay on MKL-2, in the assay on UISO and with WaGa was “inactive” each time. For the same compound, the Potency result in the assay on C33A, in the assay on CAOV3, with CASKI, in the assay with Es-2, in the assay on HeLa and with Hek293T was “inactive” each time. For the same compound, the Potency entry in the assay on JEG-3, in the assay on OV90, with SKOV3 and with Tov-21-G was “inactive” throughout.

The values above are taken from PubChem BioAssay (NCATS).
